Results on 92 compounds are retold here after PubChem BioAssay AID504408 (Broad Institute, 2011).

The whole screen tested about 300,000 compounds, of which about 5,200 (1.7%) were called active. The list comes from a sample in which actives are over-represented; it also holds similar structures and randomly drawn compounds. Values without a mark were called inactive.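 How the source made its calls: active means mean replicate activation of at least 50% with a set share of replicates each reaching 50%; inconclusive means only one of those two conditions met; inactive means mean below 50% and too few replicates reaching it.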

This experiment can be described thus: HSF-1 response element luciferase induction – NIH3T3-HGL cells, MG132 stress, luminescence, single point, primary screen (AID 504408).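 Further: 0% = median of the neutral control wells and 100% = twice that signal.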 The note with it: NIH3T3-HGL HSF-1 luciferase reporter, MG132, 8 h; at 9 µM; stronger effect = higher value; 100% = twice DMSO control signal. A general note: A reporter such as luciferase makes a cellular process visible.
On to `CCCNC(=O)CCn1cc(-c2ccc(OC)cc2)nc1CCN`, for which the activation was -10.4%. Next, `CCCN(CCC)c1nc2c(C)cccn2c(=O)c1/C=C1/SC(=S)N(Cc2ccco2)C1=O`: 99% (active). The value for `O=C(NCc1ccccc1Cl)C(=O)NCC1CCCN1S(=O)(=O)c1cccs1` (configuration not stated) was 4.38%; that for `CCCCn1c(N)c(N(CCOC)C(=O)c2cccc(S(=O)(=O)N(C)c3ccccc3)c2)c(=O)[nH]c1=O` was 0.234%; that for `CC(=O)Nc1cccc(C(=O)OCC(=O)Nc2nnc(-c3ccccc3)o2)c1` was -13.5%.

In the case of `CCCn1c(SCC(N)=O)nnc1C(C)C`, the activation was 1.36%.

As for `Cc1cccc(-c2noc(-c3ccc(F)cc3)n2)c1`, the activation was 55% (active). Next, `CCN1C(=O)[C@H]2[C@@H](c3ccc(-c4ccc(OC)cc4)cc3)N[C@@](Cc3ccccc3)(C(=O)OC)[C@H]2C1=O`: 22.5%. Next, `COc1ccc(C(=O)NC(=S)N2CCCCC2c2cccnc2)cc1OC` (configuration not stated): 60.1% (active); `O=C(NC1CCCCC1)c1cc(C2CC2)on1`: 24.7%. Next, `Cn1ccsc1=NC(=O)c1cc(S(=O)(=O)N2CCOCC2)ccc1Cl`: 0.095%; `CCOc1ccc(CC(=O)NCCS(=O)(=O)N2CCN(c3ccccc3)CC2)cc1`: 3.03%. As to `Cc1ccc(S(=O)(=O)N(C)c2ccc(OCC(=O)OCc3ccc(C#N)cc3)cc2)cc1`, the activation is -4.36%. The value for `CNC(=O)COC(=O)c1cc(-c2ccc(OC)cc2)nc2ccccc12` was 31.1%. Next, `COc1ccccc1C(=O)NC(=O)COC(=O)c1ccco1`: -0.902%; `Cc1ccc(NC(=O)c2cc3ccccc3o2)cc1`: 51.6% (active); `[O-][n+]1ccc(OCc2ccccc2)cc1`: -6.48%. In the case of `CCOC(=O)N1CCN(C(c2cccnc2)c2ccc3cccnc3c2O)CC1` (configuration not stated), the activation is 67.9% (active). The value for `O=[N+]([O-])c1ccccc1S(=O)(=O)Nc1cccc2cccnc12` was 144% (active).

In the case of `C(=N\Nc1ccc2ccccc2n1)/c1ccc2c(c1)OCO2`, the activation was -41.8%. Turning to `Cn1c(CCN2CCCC2)nc2cc(NS(=O)(=O)c3ccccc3)ccc21`, the activation is -1.14%. As to `CCCCOC(=O)CCCc1ccc([N+](=O)[O-])cc1[N+](=O)[O-]`, the activation was 65% (active). For the compound `CNc1nc(Nc2ccc(C)c(Cl)c2)nc(N)c1[N+](=O)[O-]`, the activation is 76.4% (active).

Take `CCN1C(=O)[C@H]2[C@@H](c3ccc(SC4CCCCC4)c(OC)c3)N[C@@](Cc3ccccc3)(C(=O)OC)[C@H]2C1=O`: the activation is -7.66%. The value for `Cc1ccc(-n2c(C)cc(/C=N/Nc3ccc([N+](=O)[O-])cn3)c2C)c(C)c1` was 57.8% (active); that for `NC(=O)C1CCN(C(=O)c2cn(-c3ccccc3)nc2-c2cccnc2)CC1` was 32.4%; that for `Cc1nn(-c2ccccc2)c(Cl)c1C(=O)Nc1ccccc1` was -8.73%. Next, `O=C(c1ccncc1)N1CCN(S(=O)(=O)c2cccc([N+](=O)[O-])c2)CC1`: 4.99%. As to `N#Cc1ccc(-c2ccc(F)cc2)nc1Sc1ccccc1`, the activation is -14.9%. For `CCCCn1c(N)c(N(CC(C)C)C(=O)CSc2ccc([N+](=O)[O-])cc2)c(=O)[nH]c1=O`, the activation is -6.98%. The value for `CCCCn1c(N)c(N(CC(C)C)C(=O)CN(C)S(=O)(=O)c2ccc(F)cc2)c(=O)[nH]c1=O` was -2.61%; that for `Cc1ccc2nc(SCC(=O)Nc3cccc4ccccc34)nc(=O)n2c1` was 16.2%.

`Cc1c(NC(=O)C(C)OC(=O)c2c3c(nc4ccccc24)CCC(C)C3)c(=O)n(-c2ccccc2)n1C` (configuration not stated): the activation was -5.9%.

Turning to `COc1ccc(-c2csc(Nc3ccccn3)n2)cc1`, the activation was 57.4% (active). Next, `COc1ccc(C(=O)c2c3ccc([N+](=O)[O-])cc3[n+]([O-])n2CCCN)cc1`: 11.6%. The value for `COc1cccc(NC(=S)NCc2ccccn2)c1` was 15.3%. The value for `COc1ccc(CCNc2cc(N3CCN(C(=O)c4ccccc4OC)CC3)ccc2[N+](=O)[O-])cc1OC` was 22.3%.

Take `O=C(NC(=S)N1CCCCC1c1cccnc1)c1ccccc1` (configuration not stated): the activation is 4.49%. The value for `COc1ccc(/C=C(\C#N)c2c[nH]c3ccccc23)cc1` was 69.3% (active). Next, `O=C(CSc1nc(=O)n2ccccc2n1)Nc1ccc2c(c1)OCCO2`: -13.2%. As for `COc1ccc2sc(N(CCCN(C)C)C(=O)c3ccc(S(=O)(=O)N(C)C4CCCCC4)cc3)nc2c1`, the activation was -14.5%. The value for `Cc1cccc(N2CC(C(=O)Nc3ccccc3N3CCCC3)CC2=O)c1C` (configuration not stated) was -9.91%. The value for `O=C1NC(c2cccc(Cl)c2)Nc2ccccc21` (configuration not stated) was 19.4%; that for `Cc1ccccc1NC(=O)N1CCCC1C(=O)NCc1ccccc1` (configuration not stated) was -14.4%. Next, `C/C(=N\Nc1nc2ccccc2[nH]1)c1cccs1`: 106% (active).

Turning to `Cc1ccccc1-n1nnc2c(=O)oc3ccccc3c21`, the activation was 105% (active). Next, `CCCCn1c(N)c(N(CC(C)C)C(=O)c2ccc(-n3c(C)ccc3C)cc2)c(=O)[nH]c1=O`: 4.3%; `COc1cc(/C=C(\C#N)c2nc3ccccc3[nH]2)ccc1O`: 20.9%; `COc1ccc(Cc2nnc(SCC(=O)Nc3ccc(C)c(Cl)c3)[nH]c2=O)cc1`: -4.89%. For `CC(C)CCNC(=O)c1ccc2c(Cl)c3c(nc2c1)CCC3`, the activation was -56.3%. Next, `O=C(NCCS(=O)(=O)NCc1ccc(F)cc1)c1ccccc1`: 2.75%; `S=C(Nc1cccc(Cl)c1)Nc1ccc2cn[nH]c2c1`: 20.2%. The value for `Cc1ccc(NC(=S)NCc2ccccc2Cl)c(C)c1` was 5.6%; that for `CCN1CCN(C(c2cccnc2)c2cc(Cl)c3cccnc3c2O)CC1` (configuration not stated) was -83.7%; that for `Cc1ccccc1NC(=O)C1CCCN(C(=O)NCc2ccccc2)C1` (configuration not stated) was 66.9% (active). Turning to `Cc1ccc(S(=O)(=O)N(C)C)cc1NC(=O)COC(=O)c1c(C)noc1C`, the activation was 63.2% (active). Next, `CCOc1ccc(N=C2SC(C(=O)O)CC(=O)N2C)cc1` (configuration not stated): -0.001%.

Take `CCOc1ccc(S(=O)(=O)Nc2cccc(C(=O)NCC3(N4CCCCC4)CCCCC3)c2)cc1`: the activation was -4.45%. The value for `CC(Oc1ccc(Cl)cc1)C(=O)Nc1ncccn1` (configuration not stated) was 9.27%; that for `CNC(=O)c1ccc(NC(=O)c2cccc(C(F)(F)F)c2)cc1` was 9.95%; that for `COc1cc(C(=O)NCC(=O)NCCSc2ccc(Br)cc2)cc(OC)c1OC` was 7.39%. As to `CCOC(=O)c1ccc(CS(=O)c2ccc(Cl)cc2)o1` (configuration not stated), the activation is 8.33%. As for `COc1ccc(CNC(=O)CNC(=O)c2sc3ccccc3c2Cl)cc1OC`, the activation is 5.99%. Regarding `CC(C)CC(=O)N/C(N)=N/c1nc2ccccc2s1`, the activation was 10.3%.

Regarding `COc1ccc(-n2nnnc2CNC(=O)c2ccc3ccccc3c2)cc1`, the activation was 3.44%. The value for `O=[N+]([O-])c1ccc(S(=O)(=O)Nc2cccc(-c3ccc(N4CCCC4)nn3)c2)cc1` was -7.69%; that for `O=C(Cc1ccc(-c2ccccc2)cc1)NC(c1ccccc1)c1ccccc1` was 0.938%. Consider `COc1ccc2[nH]c(=O)c(-c3noc(-c4ccc(F)cc4)n3)cc2c1`, for which the activation is 25.7%.

On to `O=C(CSc1nc2ccc([N+](=O)[O-])cc2[nH]1)c1ccc(Cl)cc1`, for which the activation is 9.88%. `FC(F)(F)c1ccc2c3n(nc2c1)CCN=C3c1ccc(Cl)cc1`: the activation is -14.8%.

As for `COc1cccc(COC(=O)C2CCN(S(=O)(=O)c3cccs3)CC2)c1OC`, the activation is 1.63%. The value for `CN(C)CCn1c2c(c(SCC(=O)NCc3ccccc3)nc1=O)CCC2` was 4.29%; that for `O=C(/C(=C/c1cccc(Cl)c1)c1nc2ccccc2[nH]1)c1ccccc1` was 199% (active); that for `COc1ccccc1NS(=O)(=O)c1ccc(C(=O)N2CCN(c3ccccc3O)CC2)cc1` was 14.5%. The value for `COc1cccc(NC(=O)CN(C)C(=O)CSCc2nc3scc(-c4cccs4)c3c(=O)[nH]2)c1` was 0.833%; that for `COc1ccc(-c2nnc3ccc(SCc4ccccc4)nn23)cc1` was 16%; that for `CC(C)COc1ccc(C(=O)OCC(=O)NCCC2=CCCCC2)cc1` was -2.4%. Next, `O=C(Nc1ccccc1)c1ccco1`: 11.5%; `COc1ccc(CCc2nc(-c3cccs3)no2)cc1`: 65% (active); `Cc1cc(Br)ccc1NC(=O)CN(C)C(=O)CN1C(=O)NC2(CCCC2)C1=O`: 6.32%.

Take `CCOC(=O)/C(C#N)=C/c1ccc(N2CCCCC2)cc1`: the activation is 54.1% (active). The value for `Cc1ccc(C(=O)Nc2ccc(C)c(S(=O)(=O)N(C)C)c2)s1` was 78.5% (active); that for `CC(OC(=O)c1ccc(S(=O)(=O)N2CCOCC2)cc1)c1ccccc1` (configuration not stated) was 13.9%. As for `COc1ccccc1OCCCCCCN1CCN(C)CC1`, the activation is -3.8%.

As to `COc1ccc(C(=O)CN2C(=O)NC3(CCc4ccccc43)C2=O)c(OC)c1` (configuration not stated), the activation was -14%. The value for `Cc1ccc(SCCC(=O)OCC(=O)Nc2ncc(Cl)cc2Cl)cc1` was 1.1%; that for `CCS(=O)(=O)c1ccc(-c2cccc(NC(=O)c3ccc(Br)o3)c2)nn1` was -23.4%; that for `COc1ccc(S(=O)(=O)NCC(c2ccc(C)cc2)N2CCN(C)CC2)cc1OC` (configuration not stated) was 5.43%. The value for `CC(Oc1ccc(Cl)cc1)C(=O)OCC(=O)Nc1ncc(Cl)cc1Cl` (configuration not stated) was 83.9% (active); that for `CC(=O)CC(CC(=O)NC1CCCCC1)c1ccccc1` (configuration not stated) was -2.27%; that for `O=C(Cc1ccccc1)NCc1ccc(F)cc1` was 20.9%. For `CCc1ccccc1N(CC(=O)NCCSCc1ccco1)S(C)(=O)=O`, the activation was 6.86%.
